Laboratory results reported in the supplement of paper PMC11732987, “Enantioselective OTUD7B fragment discovery through chemoproteomics screening and high-throughput optimisation” (Communications Chemistry, 2025).

Experiments:
Assay in all cases: log2 ratio of Biotin-Ahx-Ub-VS probe labelling (fragment/DMSO); higher = less target engagement (more negative = stronger competition), active = hit call of the paper (q ≤ 0.05, log2 ratio ≤ -1)
Settings in all cases: compound concentration: 200 uM; treatment time: 3 h
[1] = target: T1, USP42 (UniProt Q9H9J4)
T1 sequence (whole entry): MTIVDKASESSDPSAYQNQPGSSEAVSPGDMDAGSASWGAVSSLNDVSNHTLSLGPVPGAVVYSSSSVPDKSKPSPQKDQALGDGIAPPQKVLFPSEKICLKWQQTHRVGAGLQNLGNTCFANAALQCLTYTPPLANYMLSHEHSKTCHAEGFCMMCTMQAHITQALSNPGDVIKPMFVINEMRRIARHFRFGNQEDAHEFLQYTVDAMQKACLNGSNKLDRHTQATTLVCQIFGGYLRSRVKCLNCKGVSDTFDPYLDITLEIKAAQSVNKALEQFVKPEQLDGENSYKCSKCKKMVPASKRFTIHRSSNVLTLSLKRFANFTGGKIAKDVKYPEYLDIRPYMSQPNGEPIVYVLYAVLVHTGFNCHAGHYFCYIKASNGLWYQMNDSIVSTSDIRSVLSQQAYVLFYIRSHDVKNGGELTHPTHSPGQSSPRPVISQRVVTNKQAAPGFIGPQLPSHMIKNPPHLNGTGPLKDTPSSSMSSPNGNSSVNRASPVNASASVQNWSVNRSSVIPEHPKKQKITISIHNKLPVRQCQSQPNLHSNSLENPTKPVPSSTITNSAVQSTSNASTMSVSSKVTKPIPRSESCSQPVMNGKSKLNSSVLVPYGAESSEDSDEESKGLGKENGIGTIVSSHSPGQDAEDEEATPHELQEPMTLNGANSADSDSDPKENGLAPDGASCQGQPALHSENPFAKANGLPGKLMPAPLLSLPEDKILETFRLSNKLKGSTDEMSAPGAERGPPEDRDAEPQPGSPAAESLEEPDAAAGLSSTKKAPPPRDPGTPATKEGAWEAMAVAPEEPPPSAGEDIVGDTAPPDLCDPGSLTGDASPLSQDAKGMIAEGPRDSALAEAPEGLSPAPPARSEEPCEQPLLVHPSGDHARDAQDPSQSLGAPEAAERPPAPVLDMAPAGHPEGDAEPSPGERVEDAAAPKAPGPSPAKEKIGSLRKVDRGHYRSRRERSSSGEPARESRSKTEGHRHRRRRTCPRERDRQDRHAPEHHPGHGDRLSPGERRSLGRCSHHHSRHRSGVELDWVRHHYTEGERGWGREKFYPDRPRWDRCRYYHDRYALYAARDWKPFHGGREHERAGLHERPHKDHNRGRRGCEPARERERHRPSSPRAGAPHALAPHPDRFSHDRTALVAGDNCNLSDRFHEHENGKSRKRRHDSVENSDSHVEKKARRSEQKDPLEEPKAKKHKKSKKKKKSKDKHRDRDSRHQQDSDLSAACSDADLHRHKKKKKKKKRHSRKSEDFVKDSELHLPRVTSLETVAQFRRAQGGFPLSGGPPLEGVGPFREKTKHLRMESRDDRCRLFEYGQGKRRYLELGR
Summary of the method: (§1)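 HEK293T lysate, 495 µg per sample in Tris/CHAPS/IGEPAL buffer with protease inhibitors, was treated in triplicate with fragment at 200 µM or vehicle for 3 h and then with Biotin-Ahx-Ub-VS at 0.5 µM final for 1 h. Labelled DUBs were NeutrAvidin-enriched, digested with LysC and trypsin, and run by diaPASEF LC-MS/MS. Spectronaut label-free quantities were global-median-normalised, and values are average log2 fragment/vehicle ratios by unpaired t-test on proteins with ≥2 unique peptides.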

[2] = target: USP46 (UniProt P62068)
USP46, sequence (P62068 whole entry): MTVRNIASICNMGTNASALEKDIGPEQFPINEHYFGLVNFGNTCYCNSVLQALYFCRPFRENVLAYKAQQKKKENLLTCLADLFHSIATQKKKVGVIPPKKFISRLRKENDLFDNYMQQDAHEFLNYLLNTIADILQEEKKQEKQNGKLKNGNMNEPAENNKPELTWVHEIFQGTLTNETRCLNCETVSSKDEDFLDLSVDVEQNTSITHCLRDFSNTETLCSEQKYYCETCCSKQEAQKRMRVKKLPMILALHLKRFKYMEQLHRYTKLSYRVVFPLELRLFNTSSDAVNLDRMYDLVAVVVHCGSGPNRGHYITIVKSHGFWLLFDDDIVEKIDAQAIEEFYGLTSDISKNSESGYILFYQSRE
Summary of the method: as §1

[3] = target: T2, USP47 (UniProt Q96K76)
T2 sequence (whole entry): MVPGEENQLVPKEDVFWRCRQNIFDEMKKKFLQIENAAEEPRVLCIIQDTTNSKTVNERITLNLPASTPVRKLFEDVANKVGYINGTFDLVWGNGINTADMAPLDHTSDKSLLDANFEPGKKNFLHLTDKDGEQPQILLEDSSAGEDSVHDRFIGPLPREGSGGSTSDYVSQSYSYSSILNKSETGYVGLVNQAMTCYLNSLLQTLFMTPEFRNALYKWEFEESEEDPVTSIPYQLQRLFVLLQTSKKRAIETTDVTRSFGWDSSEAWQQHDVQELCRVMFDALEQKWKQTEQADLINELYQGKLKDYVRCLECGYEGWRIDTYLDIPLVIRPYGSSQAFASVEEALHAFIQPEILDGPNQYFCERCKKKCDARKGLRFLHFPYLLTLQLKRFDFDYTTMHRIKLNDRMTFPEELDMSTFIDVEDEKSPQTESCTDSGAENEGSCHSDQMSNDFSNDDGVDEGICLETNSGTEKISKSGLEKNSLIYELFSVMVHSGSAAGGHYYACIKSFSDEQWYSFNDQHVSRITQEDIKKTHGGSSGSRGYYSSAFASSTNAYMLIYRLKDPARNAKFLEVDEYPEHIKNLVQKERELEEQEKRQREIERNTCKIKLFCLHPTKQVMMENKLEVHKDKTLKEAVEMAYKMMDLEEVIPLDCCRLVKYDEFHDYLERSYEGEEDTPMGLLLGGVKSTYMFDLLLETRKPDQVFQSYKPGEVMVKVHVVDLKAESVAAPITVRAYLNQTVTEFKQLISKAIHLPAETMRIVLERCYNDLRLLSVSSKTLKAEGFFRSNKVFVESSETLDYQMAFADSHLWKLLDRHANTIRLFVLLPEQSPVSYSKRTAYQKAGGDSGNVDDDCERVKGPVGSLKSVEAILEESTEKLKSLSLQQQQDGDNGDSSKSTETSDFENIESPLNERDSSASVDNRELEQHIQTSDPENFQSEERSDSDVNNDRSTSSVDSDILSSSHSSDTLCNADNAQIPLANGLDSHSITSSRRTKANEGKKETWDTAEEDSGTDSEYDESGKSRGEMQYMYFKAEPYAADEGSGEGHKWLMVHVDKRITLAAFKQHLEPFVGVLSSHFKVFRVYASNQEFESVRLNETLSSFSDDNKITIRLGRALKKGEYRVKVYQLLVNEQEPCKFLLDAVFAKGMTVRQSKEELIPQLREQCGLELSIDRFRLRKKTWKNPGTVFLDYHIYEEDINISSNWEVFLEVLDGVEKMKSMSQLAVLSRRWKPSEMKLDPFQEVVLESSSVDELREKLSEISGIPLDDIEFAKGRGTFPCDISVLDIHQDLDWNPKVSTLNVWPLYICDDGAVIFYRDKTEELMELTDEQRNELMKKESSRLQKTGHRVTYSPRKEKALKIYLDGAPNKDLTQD
Summary of the method: as §1

[4] = target: T3, USP48 (UniProt Q86UV5)
T3 sequence (whole entry): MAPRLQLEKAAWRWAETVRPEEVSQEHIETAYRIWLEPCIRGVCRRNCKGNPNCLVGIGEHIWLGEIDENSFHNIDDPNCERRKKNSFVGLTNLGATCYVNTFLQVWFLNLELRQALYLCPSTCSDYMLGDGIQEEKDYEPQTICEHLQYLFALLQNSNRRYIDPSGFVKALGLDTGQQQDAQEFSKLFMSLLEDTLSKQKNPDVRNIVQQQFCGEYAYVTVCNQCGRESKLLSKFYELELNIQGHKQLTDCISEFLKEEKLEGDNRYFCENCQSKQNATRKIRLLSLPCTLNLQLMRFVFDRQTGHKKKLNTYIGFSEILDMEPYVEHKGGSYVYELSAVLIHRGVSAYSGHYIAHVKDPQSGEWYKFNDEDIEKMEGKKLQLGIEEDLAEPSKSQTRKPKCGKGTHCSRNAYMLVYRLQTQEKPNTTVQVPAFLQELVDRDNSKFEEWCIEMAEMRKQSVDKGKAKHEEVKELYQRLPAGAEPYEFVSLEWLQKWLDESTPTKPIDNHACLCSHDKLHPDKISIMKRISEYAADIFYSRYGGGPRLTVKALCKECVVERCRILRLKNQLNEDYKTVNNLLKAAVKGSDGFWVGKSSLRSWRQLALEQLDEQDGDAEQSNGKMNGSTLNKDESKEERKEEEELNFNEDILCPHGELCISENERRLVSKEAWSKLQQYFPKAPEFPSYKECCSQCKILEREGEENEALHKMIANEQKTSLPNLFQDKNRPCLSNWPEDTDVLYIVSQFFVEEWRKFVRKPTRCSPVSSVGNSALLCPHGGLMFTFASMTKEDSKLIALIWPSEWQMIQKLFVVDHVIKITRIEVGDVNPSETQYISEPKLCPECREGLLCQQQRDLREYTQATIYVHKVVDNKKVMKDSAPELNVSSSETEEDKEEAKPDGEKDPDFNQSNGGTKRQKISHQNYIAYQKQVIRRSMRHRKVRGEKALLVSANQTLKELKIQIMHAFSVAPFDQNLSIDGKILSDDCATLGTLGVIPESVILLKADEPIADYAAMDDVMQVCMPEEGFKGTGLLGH
Summary of the method: as §1

[5] = target: T4, USP5 (UniProt P45974)
T4 sequence (whole entry): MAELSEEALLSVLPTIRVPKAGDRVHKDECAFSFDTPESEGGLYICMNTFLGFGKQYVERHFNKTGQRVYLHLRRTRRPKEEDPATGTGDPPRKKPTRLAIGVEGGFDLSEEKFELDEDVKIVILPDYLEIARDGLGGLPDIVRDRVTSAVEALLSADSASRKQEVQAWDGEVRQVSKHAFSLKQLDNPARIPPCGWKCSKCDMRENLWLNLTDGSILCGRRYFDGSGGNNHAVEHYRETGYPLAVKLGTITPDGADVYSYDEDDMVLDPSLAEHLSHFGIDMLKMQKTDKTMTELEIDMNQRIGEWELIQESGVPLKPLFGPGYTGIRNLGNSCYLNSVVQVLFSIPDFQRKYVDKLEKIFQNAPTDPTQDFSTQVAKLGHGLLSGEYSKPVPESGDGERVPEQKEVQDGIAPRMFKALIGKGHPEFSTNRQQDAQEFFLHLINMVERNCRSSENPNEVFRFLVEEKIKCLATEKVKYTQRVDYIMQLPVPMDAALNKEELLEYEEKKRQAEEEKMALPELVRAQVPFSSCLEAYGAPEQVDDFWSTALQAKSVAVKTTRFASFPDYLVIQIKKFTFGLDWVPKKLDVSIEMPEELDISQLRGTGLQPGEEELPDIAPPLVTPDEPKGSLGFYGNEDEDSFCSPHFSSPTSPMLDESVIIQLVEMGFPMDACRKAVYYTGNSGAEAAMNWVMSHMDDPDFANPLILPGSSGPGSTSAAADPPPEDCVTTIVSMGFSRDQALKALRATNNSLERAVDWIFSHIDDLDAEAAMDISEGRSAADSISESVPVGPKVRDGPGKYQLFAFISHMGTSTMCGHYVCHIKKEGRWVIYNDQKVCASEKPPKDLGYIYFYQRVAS
Summary of the method: as §1

[6] = target: USP54 (UniProt Q70EL1)
Summary of the method: as §1

[7] = target: USP7 (UniProt Q93009)
USP7, sequence (Q93009 whole entry, looked up): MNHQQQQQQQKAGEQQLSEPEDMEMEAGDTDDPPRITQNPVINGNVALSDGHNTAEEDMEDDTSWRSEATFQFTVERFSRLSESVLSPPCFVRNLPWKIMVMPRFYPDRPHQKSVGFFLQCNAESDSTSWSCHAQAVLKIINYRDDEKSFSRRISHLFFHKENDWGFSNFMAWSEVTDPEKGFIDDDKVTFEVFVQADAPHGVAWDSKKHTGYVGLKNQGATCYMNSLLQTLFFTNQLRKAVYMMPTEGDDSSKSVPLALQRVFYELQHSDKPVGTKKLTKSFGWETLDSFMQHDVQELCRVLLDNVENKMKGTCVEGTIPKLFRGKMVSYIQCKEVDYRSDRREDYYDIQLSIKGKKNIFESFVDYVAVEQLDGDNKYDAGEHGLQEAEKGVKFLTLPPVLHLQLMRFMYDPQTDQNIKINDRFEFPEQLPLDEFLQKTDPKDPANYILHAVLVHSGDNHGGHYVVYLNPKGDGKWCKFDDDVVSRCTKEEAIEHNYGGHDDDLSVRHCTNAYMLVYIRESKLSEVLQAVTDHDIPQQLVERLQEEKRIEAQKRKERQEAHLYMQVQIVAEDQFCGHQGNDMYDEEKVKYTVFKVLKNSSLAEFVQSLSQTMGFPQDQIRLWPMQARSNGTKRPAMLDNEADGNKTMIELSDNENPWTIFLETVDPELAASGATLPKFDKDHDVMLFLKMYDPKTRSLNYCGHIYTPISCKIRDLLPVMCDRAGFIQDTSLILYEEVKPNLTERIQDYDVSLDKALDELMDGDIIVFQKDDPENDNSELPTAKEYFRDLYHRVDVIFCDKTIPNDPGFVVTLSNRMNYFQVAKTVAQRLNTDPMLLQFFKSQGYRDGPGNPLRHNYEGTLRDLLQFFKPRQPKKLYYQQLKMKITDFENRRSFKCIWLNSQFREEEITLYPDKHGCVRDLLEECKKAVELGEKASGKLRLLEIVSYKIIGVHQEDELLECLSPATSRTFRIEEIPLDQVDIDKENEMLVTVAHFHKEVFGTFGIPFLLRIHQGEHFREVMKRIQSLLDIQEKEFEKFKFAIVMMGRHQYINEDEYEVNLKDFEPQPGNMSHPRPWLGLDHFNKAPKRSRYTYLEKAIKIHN
Summary of the method: as §1

[8] = target: T5, USP8 (UniProt P40818)
T5 sequence (whole entry): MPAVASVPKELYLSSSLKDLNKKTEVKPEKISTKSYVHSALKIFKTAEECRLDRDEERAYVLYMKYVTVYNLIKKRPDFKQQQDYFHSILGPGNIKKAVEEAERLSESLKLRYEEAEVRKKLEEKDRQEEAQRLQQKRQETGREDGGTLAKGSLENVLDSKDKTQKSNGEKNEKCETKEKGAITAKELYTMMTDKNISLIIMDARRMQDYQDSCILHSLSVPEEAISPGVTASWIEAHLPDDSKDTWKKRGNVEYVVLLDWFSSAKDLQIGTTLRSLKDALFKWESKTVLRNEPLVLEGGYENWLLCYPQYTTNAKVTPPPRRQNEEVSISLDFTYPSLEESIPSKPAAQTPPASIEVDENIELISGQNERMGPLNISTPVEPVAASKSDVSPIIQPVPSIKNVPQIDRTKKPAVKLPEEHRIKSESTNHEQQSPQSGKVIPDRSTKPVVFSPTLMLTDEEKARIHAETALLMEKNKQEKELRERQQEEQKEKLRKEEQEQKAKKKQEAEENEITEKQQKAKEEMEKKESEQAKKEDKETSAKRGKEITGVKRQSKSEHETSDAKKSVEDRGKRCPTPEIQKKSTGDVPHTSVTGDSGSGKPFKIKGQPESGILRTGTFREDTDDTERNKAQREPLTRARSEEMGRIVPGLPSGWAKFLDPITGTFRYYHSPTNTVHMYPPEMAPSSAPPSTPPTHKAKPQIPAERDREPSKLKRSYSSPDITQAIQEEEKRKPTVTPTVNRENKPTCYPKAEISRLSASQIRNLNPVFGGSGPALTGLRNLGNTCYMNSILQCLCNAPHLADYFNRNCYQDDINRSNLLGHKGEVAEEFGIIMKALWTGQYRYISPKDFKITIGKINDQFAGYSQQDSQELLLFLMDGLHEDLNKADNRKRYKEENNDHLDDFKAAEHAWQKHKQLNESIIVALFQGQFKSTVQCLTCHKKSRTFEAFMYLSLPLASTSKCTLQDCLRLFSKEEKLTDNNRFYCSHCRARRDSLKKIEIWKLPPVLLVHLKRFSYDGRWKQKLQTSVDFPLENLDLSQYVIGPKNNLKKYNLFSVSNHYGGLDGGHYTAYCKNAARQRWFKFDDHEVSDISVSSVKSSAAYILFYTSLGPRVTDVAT
Summary of the method: as §1

[9] = target: USP9X (UniProt Q93008)
USP9X, sequence (Q93008 whole entry): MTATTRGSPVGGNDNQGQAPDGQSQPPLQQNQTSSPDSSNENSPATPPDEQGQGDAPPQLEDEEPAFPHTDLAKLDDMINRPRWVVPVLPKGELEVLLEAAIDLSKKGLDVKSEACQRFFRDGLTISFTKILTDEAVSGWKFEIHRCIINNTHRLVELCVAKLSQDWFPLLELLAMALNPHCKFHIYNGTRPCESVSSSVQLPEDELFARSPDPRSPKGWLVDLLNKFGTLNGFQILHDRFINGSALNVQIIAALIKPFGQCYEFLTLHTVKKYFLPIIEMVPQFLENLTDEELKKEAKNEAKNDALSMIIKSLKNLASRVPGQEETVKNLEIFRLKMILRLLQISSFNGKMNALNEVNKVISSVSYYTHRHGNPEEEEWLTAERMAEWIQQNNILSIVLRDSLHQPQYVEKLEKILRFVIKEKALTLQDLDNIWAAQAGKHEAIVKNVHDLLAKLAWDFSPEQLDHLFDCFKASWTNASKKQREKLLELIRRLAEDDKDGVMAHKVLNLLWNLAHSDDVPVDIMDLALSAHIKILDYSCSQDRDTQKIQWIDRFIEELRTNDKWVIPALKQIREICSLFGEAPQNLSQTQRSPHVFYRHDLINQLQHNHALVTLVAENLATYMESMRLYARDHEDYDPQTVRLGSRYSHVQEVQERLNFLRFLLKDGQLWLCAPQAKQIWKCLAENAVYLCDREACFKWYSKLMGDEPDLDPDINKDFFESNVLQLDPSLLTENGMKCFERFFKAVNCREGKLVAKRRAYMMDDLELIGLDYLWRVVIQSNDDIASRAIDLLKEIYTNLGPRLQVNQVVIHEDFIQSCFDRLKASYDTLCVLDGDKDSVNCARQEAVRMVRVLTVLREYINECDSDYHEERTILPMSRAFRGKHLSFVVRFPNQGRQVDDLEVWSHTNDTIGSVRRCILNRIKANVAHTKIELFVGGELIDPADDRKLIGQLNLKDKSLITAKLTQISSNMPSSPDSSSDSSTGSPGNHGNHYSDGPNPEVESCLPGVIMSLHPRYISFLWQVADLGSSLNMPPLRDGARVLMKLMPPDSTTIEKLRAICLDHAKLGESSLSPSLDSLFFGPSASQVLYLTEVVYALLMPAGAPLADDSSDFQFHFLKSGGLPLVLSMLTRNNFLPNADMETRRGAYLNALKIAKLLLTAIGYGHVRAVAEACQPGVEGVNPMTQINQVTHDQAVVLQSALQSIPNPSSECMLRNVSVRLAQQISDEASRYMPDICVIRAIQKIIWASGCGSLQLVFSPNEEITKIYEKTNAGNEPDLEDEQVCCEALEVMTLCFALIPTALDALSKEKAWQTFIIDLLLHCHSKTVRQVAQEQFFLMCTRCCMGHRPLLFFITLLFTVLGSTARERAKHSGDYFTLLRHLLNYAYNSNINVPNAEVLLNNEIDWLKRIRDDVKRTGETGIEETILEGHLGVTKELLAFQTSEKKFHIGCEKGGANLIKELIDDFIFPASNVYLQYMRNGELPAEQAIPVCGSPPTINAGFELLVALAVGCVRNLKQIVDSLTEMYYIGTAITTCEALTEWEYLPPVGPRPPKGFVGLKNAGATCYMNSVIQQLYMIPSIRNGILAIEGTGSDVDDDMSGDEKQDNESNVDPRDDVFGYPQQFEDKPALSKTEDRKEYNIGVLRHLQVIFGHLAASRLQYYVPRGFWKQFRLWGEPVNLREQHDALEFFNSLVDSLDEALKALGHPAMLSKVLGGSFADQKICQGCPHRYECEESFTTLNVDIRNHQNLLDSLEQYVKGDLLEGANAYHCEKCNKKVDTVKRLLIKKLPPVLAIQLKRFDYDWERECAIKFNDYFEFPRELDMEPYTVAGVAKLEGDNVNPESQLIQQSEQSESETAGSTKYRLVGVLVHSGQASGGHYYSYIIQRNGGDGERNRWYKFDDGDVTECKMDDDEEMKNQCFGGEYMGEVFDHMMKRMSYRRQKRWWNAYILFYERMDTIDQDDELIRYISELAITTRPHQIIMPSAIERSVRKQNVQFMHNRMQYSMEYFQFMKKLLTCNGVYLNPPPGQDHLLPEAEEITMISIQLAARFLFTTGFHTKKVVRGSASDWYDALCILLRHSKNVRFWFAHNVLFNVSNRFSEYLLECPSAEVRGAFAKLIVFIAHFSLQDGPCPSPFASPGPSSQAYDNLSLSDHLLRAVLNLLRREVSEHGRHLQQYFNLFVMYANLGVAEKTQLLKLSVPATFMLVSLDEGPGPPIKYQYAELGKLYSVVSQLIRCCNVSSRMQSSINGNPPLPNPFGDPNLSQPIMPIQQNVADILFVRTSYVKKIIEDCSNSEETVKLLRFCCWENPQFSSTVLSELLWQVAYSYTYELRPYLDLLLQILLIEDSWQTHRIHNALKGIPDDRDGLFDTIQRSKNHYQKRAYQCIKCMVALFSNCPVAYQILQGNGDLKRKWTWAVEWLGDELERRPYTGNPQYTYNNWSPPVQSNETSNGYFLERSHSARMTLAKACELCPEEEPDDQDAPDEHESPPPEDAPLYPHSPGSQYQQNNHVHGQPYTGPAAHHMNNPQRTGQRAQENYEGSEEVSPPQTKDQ
Summary of the method: as §1

[10] = target: UniProt O00487
UniProt O00487, sequence (O00487 whole entry): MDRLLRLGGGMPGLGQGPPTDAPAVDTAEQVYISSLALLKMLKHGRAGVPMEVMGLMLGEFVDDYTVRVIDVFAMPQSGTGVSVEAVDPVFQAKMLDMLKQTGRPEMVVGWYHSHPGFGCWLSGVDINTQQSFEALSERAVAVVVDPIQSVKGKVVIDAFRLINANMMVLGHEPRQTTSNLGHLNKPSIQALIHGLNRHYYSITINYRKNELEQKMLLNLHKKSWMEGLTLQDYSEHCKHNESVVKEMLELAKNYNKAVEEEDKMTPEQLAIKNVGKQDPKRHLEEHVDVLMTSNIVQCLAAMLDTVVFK
Summary of the method: as §1

Measured: log2 ratio of Biotin-Ahx-Ub-VS probe labelling

O=C(CCl)N1CCCN(C(=O)c2ccc(Cl)cc2)CC1
inactive: [1] -0.0422 | [2] -0.129 | [3] -0.76 | [5] 0.0155 | [6] 0.842 | [8] -0.354 | [9] -0.318 | [10] 0.0259
active: [4] -1.16 | [7] -1.18
